Source: the supplement of paper PMC13380429

Legend:
[1] = tested on: Vero E6 infected with SARS-CoV-2; test: morphology score (similarity to uninfected cells); higher = more like uninfected cells; settings: 24 h
[2] = tested on: Vero E6 infected with SARS-CoV-2; test: SARS-CoV-2 infection rate relative to infected DMSO; higher = more infection, active = 60 or less; settings: 24 h

Row | SMILES | morphology score [1] | SARS-CoV-2 infection rate [2]
1 | CCN1CCN(c2cc3c(cc2F)c(=O)c(C(=O)O)cn3C2CC2)CC1 [enrofloxacin] (10 µM) | 0.0599 | 112% (inactive)
2 | O=C(N[C@H](Cc1ccccc1)C(=O)O)c1sc2cc(F)ccc2c1Cl (10 µM) | 0.16 | 79.5% (inactive)
3 | COc1ccc2cc([C@H](C)C(=O)O)ccc2c1 [naproxen] (10 µM) | -0.0223 | 106% (inactive)
4 | Cc1ccsc1C(=CCCN1CCC[C@@H](C(=O)O)C1)c1sccc1C [tiagabine] (10 µM) | 0.0772 | 109% (inactive)
5 | CCN(CC)Cc1ccc(C(=O)N(CCc2ccccc2OC)[C@@H]2CCNC2)cc1 (10 µM) | 0.0144 | 98.5% (inactive)
6 | COc1c(N2C[C@@H]3CCCN[C@@H]3C2)c(F)cc2c(=O)c(C(=O)O)cn(C3CC3)c12 [moxifloxacin] (10 µM) | 0.0295 | 106% (inactive)
7 | CC(C)(C)n1nc(-c2cccc3ccccc23)c2c(N)ncnc21 [1-naphthyl-PP1] (0.833333 µM) | 0.129 | 96.5% (inactive)
8 | CC(C)(S)C(=O)N[C@@H](CS)C(=O)O [bucillamine] (10 µM) | -0.0447 | 107% (inactive)
9 | COc1cc(C(=O)N(CC[C@H]2CCCN2C)C/C(C)=C/c2ccccc2F)cc(OC)c1OC (racemic) (10 µM) | 0.055 | 108% (inactive)
10 | O=C(OCCN1CCOCC1)c1cccnc1Nc1cccc(C(F)(F)F)c1 [morniflumate] (10 µM) | 0.0767 | 108% (inactive)
11 | Nc1ccncc1N [amifampridine] (10 µM) | 0.0643 | 92% (inactive)
12 | O=C(/C=C/c1ccc(O)cc1)c1ccc(O)cc1O [isoliquiritigenin] (10 µM) | 0.403 | 103% (inactive)
13 | CC(=O)N1CCN(C)CC1 [1-acetyl-4-methylpiperazine] (10 µM) | -0.0421 | 102% (inactive)
14 | CC(C)(C)NCC(O)COc1cccc2c1CCC(=O)N2 (stereo not drawn) [carteolol] (10 µM) | 0.111 | 96.5% (inactive)
15 | C/C(=C\c1csc(C)n1)[C@@H]1C[C@@H]2O[C@]2(C)CCC[C@H](C)[C@H](O)[C@@H](C)C(=O)C(C)(C)[C@@H](O)CC(=O)N1 [ixabepilone] (10 µM) | -0.0812 | 108% (inactive)
16 | Cc1ccc(/C(=C\CN2CCCC2)c2cccc(/C=C/C(=O)O)n2)cc1 [acrivastine] (10 µM) | -0.036 | 104% (inactive)
17 | O=[N+]([O-])C(Br)(CO)CO [bronopol] (10 µM) | -0.0828 | 108% (inactive)
18 | Cc1cc(-c2nc(C(=O)Nc3cn(C4CCOCC4)nc3C(N)=O)co2)ccn1 (10 µM) | -0.166 | 118% (inactive)
19 | COc1cc(NS(C)(=O)=O)ccc1Nc1c2ccccc2nc2ccccc12 [amsacrine] (10 µM) | -0.0803 | 108% (inactive)
20 | Brc1c(Br)c(Br)c2[nH]nnc2c1Br [4,5,6,7-tetrabromobenzotriazole] (10 µM) | -0.0654 | 106% (inactive)
21 | C[C@]12CCC(=O)C=C1CC[C@@H]1[C@@H]2CC[C@@]2(C)[C@H]1CC[C@]2(C)O [17-alpha-Methyltestosterone] (10 µM) | 0.0827 | 108% (inactive)
22 | COCC(=O)O[C@]1(CCN(C)CCCc2nc3ccccc3[nH]2)CCc2cc(F)ccc2[C@@H]1C(C)C [mibefradil] (10 µM) | 0.79 | 17.5% (active)

Row | SMILES | morphology score [1] | SARS-CoV-2 infection rate [2]
23 | O=C(CCCCCCC(=O)Nc1ccccc1)NO [vorinostat] (0.833333 µM) | 0.00344 | 118% (inactive)
24 | CCCCCCCCCCCCCCCC=O [1-hexadecanal] (10 µM) | 0.185 | 100% (inactive)
25 | O=C(O)/C=C/CO [trans-4-hydroxycrotonic-acid] (10 µM) | 0.0958 | 90.5% (inactive)
26 | COc1ccc(C(=O)c2c(C)n(CCN3CCOCC3)c3cc(I)ccc23)cc1 (10 µM) | 0.116 | 102% (inactive)
27 | COc1ccc2[nH]cc(CCNC(C)=O)c2c1 [melatonin] (10 µM) | 0.0444 | 105% (inactive)
28 | C#C[C@]1(O)CC[C@H]2[C@@H]3CCc4cc(O)ccc4[C@H]3CC[C@@]21C (10 µM) | 0.128 | 102% (inactive)
29 | Nc1ncnc2c1ncn2[C@H]1CC[C@@H](CO)O1 [dideoxyadenosine] (10 µM) | 0.103 | 99% (inactive)
30 | O[C@@H](Cc1ccncc1)C(Cl)(Cl)Cl (10 µM) | 0.21 | 83.5% (inactive)
31 | CCCNC(C)C(=O)Nc1ccccc1C (stereo not drawn) [prilocaine] (10 µM) | -0.208 | 112% (inactive)
32 | COc1nc(N)nc2c1ncn2[C@@H]1O[C@H](CO)[C@@H](O)[C@@H]1O [nelarabine] (10 µM) | -0.0124 | 109% (inactive)
33 | CNCCc1ccc(O)c(O)c1 [deoxyepinephrine] (10 µM) | 0.0423 | 106% (inactive)
34 | Cc1cnc(C(=O)N[C@H]2CCCCC/C=C\[C@@H]3C[C@@]3(C(=O)NS(=O)(=O)C3CC3)NC(=O)[C@@H]3C[C@@H](Oc4nc5ccccc5c5ccccc45)CN3C2=O)cn1 [paritaprevir] (10 µM) | 0.303 | 98% (inactive)
35 | COc1ccc(CNC(=O)c2cc(-c3cncc(C)c3)ncc2-c2nccs2)nc1OC (10 µM) | -0.0112 | 100% (inactive)
36 | O=C(O)CCCCCCCC(=O)O [azelaic-acid] (10 µM) | 0.0279 | 104% (inactive)
37 | O=C1NC(c2cccc([N+](=O)[O-])c2)=CCN1c1ccccc1O [icilin] (10 µM) | 0.0675 | 100% (inactive)
38 | O=S(=O)(F)Cc1ccccc1 [phenylmethylsulfonyl-fluoride] (10 µM) | 0.191 | 95% (inactive)
39 | Cn1cc(C(=O)C(=O)N[C@H]2CN3CCC2CC3)c2ccccc21 (10 µM) | 0.181 | 97.5% (inactive)
40 | O=c1[nH]c(=O)n([C@H]2C[C@H](O)[C@@H](CO)O2)cc1C(F)(F)F [trifluridine] (0.833333 µM) | 0.175 | 101% (inactive)
41 | Cc1cc(C(=O)Nc2nc3cccc(Cl)c3n2[C@@H]2CCCCN(C(=O)/C=C/CN(C)C)C2)ccn1 (0.833333 µM) | -0.2 | 110% (inactive)
42 | COc1cccc(N(C)C(=S)Oc2ccc3c(c2)CCCC3)n1 [liranaftate] (10 µM) | 0.341 | 94% (inactive)
43 | O=C(O)C[C@H]1CC[C@H](c2ccc(NC(=O)c3nnc(Nc4ccc(F)c(F)c4)o3)cc2)CC1 (10 µM) | 0.115 | 91% (inactive)
44 | CN1C(=O)C(N2CCCCC2)S/C1=C\C(=O)O (stereo not drawn) [ozolinone] (10 µM) | 0.00951 | 108% (inactive)

Row | SMILES | morphology score [1] | SARS-CoV-2 infection rate [2]
45 | O=C(O)c1ccc(/C=C2\SC(=S)N(c3cccc(C(F)(F)F)c3)C2=O)cc1 (10 µM) | 0.125 | 108% (inactive)
46 | Nc1nc(F)nc2c1ncn2[C@@H]1O[C@H](CO)[C@@H](O)[C@@H]1O [fludarabine] (10 µM) | -0.0436 | 107% (inactive)
47 | Cc1cc(Nc2cc(N3CCN(C)CC3)nc(Sc3ccc(NC(=O)C4CC4)cc3)n2)n[nH]1 [tozasertib] (10 µM) | 0.292 | 119% (inactive)
48 | Cc1ccc(C(=O)Nc2ccc(S(=O)(=O)O)c3cc(S(=O)(=O)O)cc(S(=O)(=O)O)c23)cc1NC(=O)c1cccc(NC(=O)Nc2cccc(C(=O)Nc3cc(C(=O)Nc4ccc(S(=O)(=O)O)c5cc(S(=O)(=O)O)cc(S(=O)(=O)O)c45)ccc3C)c2)c1 [suramin] (10 µM) | 0.13 | 101% (inactive)
49 | O=NO [sodium-nitrite] (10 µM) | 0.176 | 108% (inactive)
50 | Cc1cccc(C)c1NC1=NCCCS1 [xylazine] (10 µM) | 0.241 | 108% (inactive)
51 | CC/C(=C(\c1ccc(O)cc1)c1ccc(OCCN(C)C)cc1)c1ccccc1 [afimoxifene] (10 µM) | 0.801 | 27.5% (active)
52 | N=C(N)N/N=C/c1c(Cl)cccc1Cl [guanaben-acetate] (10 µM) | -0.127 | 114% (inactive)
53 | Cc1ccc(C(C)C)c(O)c1 [thymol] (10 µM) | -0.0243 | 112% (inactive)
54 | O=C1C[C@@]2(C(=O)N1)C(=O)N(Cc1ccc(Br)cc1F)C(=O)c1cccn12 [ranirestat] (10 µM) | 0.148 | 94.5% (inactive)
55 | N=C(N)NCCC[C@H](N)C(=O)O [L-arginine] (10 µM) | 0.0506 | 113% (inactive)
56 | OC[C@@H](O)[C@@H](O)[C@H](O)[C@@H](O)CO [sorbitol] (10 µM) | -0.0534 | 110% (inactive)
57 | COC(=O)CCC(=O)CN [methyl-aminolevulinate] (10 µM) | 0.118 | 90% (inactive)
58 | COc1ccc(/C=C/CCCCOc2ccc(C(=O)c3cccc(C(=O)O)c3)cc2CCC(=O)O)cc1 (10 µM) | 0.0773 | 95% (inactive)
59 | N#Cc1cccc(C(=O)Nc2cc(-c3ccccc3)nn2-c2ccccc2)c1 (10 µM) | -0.166 | 104% (inactive)
60 | NCCCCCNCC12CC3CC(CC(C3)C1)C2 (10 µM) | 0.229 | 97.5% (inactive)
61 | Cc1csc(-c2nnc(Nc3ccc(Oc4ncccc4-c4ccnc(N)n4)cc3)c3ccccc23)c1 (0.833333 µM) | 0.202 | 19.5% (active)
62 | O=C(NCCN1CCC2(CC1)C(=O)NCN2c1cccc(F)c1)c1ccc2ccccc2c1 (10 µM) | 0.766 | 26% (active)
63 | O=C(C[S+]([O-])Cc1ccco1)NC/C=C\COc1cc(CN2CCCCC2)ccn1 (stereo not drawn) [lafutidine] (10 µM) | 0.0534 | 94% (inactive)
64 | O=C(O)/C=C1\CCCc2ccccc2[C@H]1O (racemic) (10 µM) | 0.0116 | 100% (inactive)
